Assay results: PubChem BioAssay

Tested on: Plasmodium falciparum Sir2 (PF13_0152, Sir2A)
Assay: pfSir2 binders on small-molecule microarrays, primary screen, biochemical, small-molecule microarray, 635 nm fluorescence (AID 1098);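 further: score merges spot fluorescence intensity with its signal-to-noise ratio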
Settings: small-molecule microarray binding, fluorescence 635 nm; higher = more signal

Going from `CCOC(=O)[C@H]1C/C=C/C[C@H](C(=O)OCC)C(=O)O[C@H]2[C@@H](OC)O[C@H](CO)[C@@H](OC(=O)Nc3ccc(OC)cc3)[C@@H]2OC1=O` to `COC(=O)C(CC#Cc1ccc2c(c1)[C@]1(C(=O)N2)[C@H](C(=O)O)[C@H]2C(=O)O[C@H](c3ccccc3)[C@H](c3ccccc3)N2[C@@H]1c1ccccc1OCCO)C(=O)OC`, the composite z-score rises from 0.692 to 1.58.

Going from `C=CCC(OC(C)=O)[C@@H]1[C@@H](N(Cc2cc3ccccc3o2)C(=O)c2ccc(C)cc2)c2cc(OCCCO)ccc2N1C(=O)Cc1ccc2ccccc2c1` (stereo partly drawn) to `C=CCOC(=O)[C@@H]1[C@H]2C(=O)O[C@H](c3ccccc3)[C@H](c3ccccc3)N2[C@H](c2ccc(OCCOC(=O)[C@H]3C[C@H]4C(=O)N[C@@H](CCCCN(C)C)C(=O)N4[C@H]3c3cccc(OCCO)c3)cc2)[C@@]12C(=O)Nc1ccc(I)cc12`, the composite z-score rises from -0.45 to 1.41.

First: Cc1ccc(S[C@]2(C(=O)NC3CC3)CC(=O)N(Cc3ccccc3Cl)[C@@H]2c2ccc(CO)cc2I)cc1
Second: [N-]=[N+]=Nc1ccccc1[C@H]1OC(c2ccc(OCCCO)cc2)=N[C@@]1(CCS(=O)(=O)c1ccccc1)C(=O)N1CCCCC1
The composite z-score of the first is lower: 1.35 for the first, 1.37 for the second.

Compared with `O=C1NC(=O)C2C1C=CC(C(O)c1ccc(Br)cc1)N2Nc1ccccn1` (stereo not drawn), `O=C1NC(=O)C2C1C=CC(C(O)c1c(F)cccc1Cl)N2Nc1ccccn1` (stereo not drawn) is higher in composite z-score: 0.246 for the first, 0.419 for the second.
